Experimental data: PubChem BioAssay (NCI)
About 79,000 compounds went through this panel and 15% of them were active in at least one assay; those are over-represented in the sample as a whole. Cut-off read from the data, not from the text of the source: active = growth inhibition above about 70%; inactive = the rest.

Key:
[1] = NCI Yeast Anticancer Drug Screen. Data for the rad50 strain (AID 155);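 note: 0% = growth of vehicle-only cultures of the same strain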; details: S. cerevisiae rad50 strain growth inhibition; at 50.0 µM; stronger effect = higher value
Summary of the method: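 Relative growth inhibition (compound vs vehicle) was measured in yeast with a defined repair-gene alteration.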

[2] = NCI Yeast Anticancer Drug Screen. Data for the mec2-1 strain (AID 157); details: S. cerevisiae mec2-1 strain, at 50.0 µM, stronger effect = higher value
Summary of the method: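 Strain: mec2-1 (DNA repair/cell cycle alteration). Compound exposure, then growth measured; inhibition expressed relative to vehicle.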

[3] = NCI Yeast Anticancer Drug Screen. Data for the sgs1 mgt1 strain (AID 161);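 note: 0% = growth of cultures given vehicle only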; details: S. cerevisiae sgs1 mgt1 strain, at 50.0 µM, stronger effect = higher value
Summary of the method: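 Inhibition of yeast growth, normalised to vehicle-treated controls, is reported for a strain bearing genetic alterations in DNA damage repair.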

[4] = NCI Yeast Anticancer Drug Screen. Data for the cln2 rad14 strain (AID 165);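 note: 0% = growth equal to vehicle treated cultures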; details: S. cerevisiae cln2 rad14 strain, at 50.0 µM, stronger effect = higher value
Summary of the method: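 Compounds are applied to the cln2 rad14 yeast strain, and growth is then compared with that of vehicle-treated cultures to give inhibition.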

[5] = NCI Yeast Anticancer Drug Screen. Data for the bub3 strain (AID 167); details: S. cerevisiae bub3 mutant strain, at 50.0 µM, stronger effect = higher value
Summary of the method: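 Screening used yeast with an engineered genetic alteration affecting cell cycle control. Compound-exposed cultures were compared with vehicle cultures, and reduced growth was taken as inhibition.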

[6] = NCI Yeast Anticancer Drug Screen. Data for the mlh1 rad18 strain (AID 175); details: S. cerevisiae mlh1 rad18 strain growth inhibition; at 50.0 µM; stronger effect = higher value
Summary of the method: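 Read-out is yeast growth inhibition, calculated against vehicle-only controls. The compound was applied to a strain engineered with DNA damage repair alterations.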

Measured: growth inhibition

COc1ccc(C(Cc2ccccc2Cl)N(CCO)CCO)cc1 (centres undefined)
inactive: [1] -7% | [2] -5.3% | [3] -9.1% | [4] -19.2% | [5] 5.5% | [6] -5.2%

O=C(O)c1ccc(Cl)c(N=C/C=C/c2ccccc2)c1
inactive: [1] 1.85% | [2] -37.5% | [3] 6.6% | [4] -15.3% | [5] 3.45% | [6] -6.9%

NC(=O)N/N=C(\CCC(=O)N(Cc1ccccc1)Cc1ccccc1)CC(=O)c1ccc(F)cc1
inactive: [1] -1.5% | [2] 10.8% | [3] -30.9% | [4] 18.8% | [5] -7.9% | [6] -14.9%

O=C1OC(c2ccccc2)=N/C1=C\c1ccco1
inactive: [1] -2.95% | [2] -19.3% | [3] -24.4% | [4] 19.6% | [5] -22.2% | [6] 23.6%

CCSCC1C=CC(n2cnc3c(N)ncnc32)O1 (centres undefined)
inactive: [1] -10.3% | [2] -29.2% | [3] -22.1% | [4] -0.25% | [5] 5.55% | [6] 10.1%

O=C(/C=C/c1ccccc1)NC1C=Nc2ccc(Cl)cc2NC1=O (centres undefined)
inactive: [1] 39% | [2] 53.7% | [3] 38.5% | [4] 23% | [5] 28.2% | [6] 26.2%

COc1ccc2c(O)c(Oc3ccc(Cl)cc3)c(=O)oc2c1
inactive: [1] -4.2% | [2] -1.1% | [3] -1.45% | [4] 2.6% | [5] 7.95% | [6] 22.4%

COc1ccc(OC)c(/C=C/c2ccc(NC(=O)C(Cl)(Cl)Cl)cc2)c1
inactive: [1] -11.1% | [2] -3.8% | [3] -12.2% | [4] -36.3% | [5] -2.55% | [6] 10.2%

O=C(O)CCC(=O)Nc1ccc(C(=O)O)c(O)c1
inactive: [1] 8.4% | [2] -27.8% | [3] -11.1% | [4] -4.45% | [5] 20.9% | [6] -17.9%

Cc1ccc(CCC=O)cc1
inactive: [1] 30.6% | [2] -4.1% | [3] 17.4% | [4] -37.9% | [5] -8.5% | [6] 29.4%

O=C(O)CCC(=O)Nc1ccc(S(=O)(=O)Nc2nccs2)cc1
inactive: [1] -18% | [2] -36.2% | [3] -16.5% | [4] -17.9% | [5] -18.3% | [6] -14.6%

CC(=O)Cc1nc(N)nc(Nc2ccc(Cl)c(Cl)c2)n1
inactive: [1] -8.9% | [2] 13.7% | [3] -10.1% | [4] -11.3% | [5] -13% | [6] -20.5%

NC(=O)NC(Cc1ccccc1)(C(=O)O)c1ccccc1 (centres undefined)
inactive: [1] 6.55% | [2] 6.15% | [3] 35.9% | [4] -0.75% | [5] 24.4% | [6] 20.4%

Cc1cccc(C(C)(C)C)c1NC(=O)C(=O)C(C(=O)/C=C\c1ccccc1)C1OC(=O)c2ccccc21 (centres undefined)
inactive: [1] 7.4% | [2] -4.95% | [3] 12.3% | [4] 30.4% | [5] 13.8% | [6] 6.1%

CCOC(=O)c1ccc(Nc2nc3ccccc3nc2C(=O)OCC)cc1
inactive: [1] -31.8% | [2] -39.1% | [3] -4.95% | [4] -3.7% | [5] 18.4% | [6] -26.9%

Cc1ccc2nnc(NS(=O)(=O)c3cc(C)c(Cl)cc3S)n2n1
inactive: [1] -30.3% | [2] -7.75% | [3] -24.9% | [4] -16.9% | [5] -0.9% | [6] -25.4%

CSc1cc2c(cc1NC(C)=O)Cc1ccccc1-2
inactive: [1] 13.4% | [2] -3.75% | [3] 0.6% | [4] 10.5% | [5] 9.15% | [6] -13.4%

O=[N+]([O-])c1cccc(/C=C/C=C/c2ccc(Cl)c(Cl)c2)c1
inactive: [1] 7.65% | [2] 9.3% | [3] 30.3% | [4] 3.65% | [5] 28.2% | [6] 4.1%

C=CC(CO)N(CC)CC (centres undefined)
inactive: [1] 9.55% | [2] 8.7% | [3] 7.25% | [4] 13.3% | [5] 1.8% | [6] 11.3%
